Laboratory results as given in paper PMC7862700, “An all-to-all approach to the identification of sequence-specific readers for epigenetic DNA modifications on cytosine”.

Experiments:
Test in all cases: DAPPL (digital affinity profiling via proximity ligation, sequencing); 10 mM Tris-HCl pH 7.5, 50 mM NaCl, 1 mM DTT, 4% glycerol, room temperature, 30 min; GST-TFs on glutathione beads, 16-mer random dsDNA library, 0.1% formaldehyde crosslink after washing; high values mean tight binding
FLI1 = target: T1, FLI1 (Homo sapiens, UniProt Q01543 1-452); settings: protein: recombinant; tags: N-terminal GST; dsDNA, one strand shown
T1 sequence: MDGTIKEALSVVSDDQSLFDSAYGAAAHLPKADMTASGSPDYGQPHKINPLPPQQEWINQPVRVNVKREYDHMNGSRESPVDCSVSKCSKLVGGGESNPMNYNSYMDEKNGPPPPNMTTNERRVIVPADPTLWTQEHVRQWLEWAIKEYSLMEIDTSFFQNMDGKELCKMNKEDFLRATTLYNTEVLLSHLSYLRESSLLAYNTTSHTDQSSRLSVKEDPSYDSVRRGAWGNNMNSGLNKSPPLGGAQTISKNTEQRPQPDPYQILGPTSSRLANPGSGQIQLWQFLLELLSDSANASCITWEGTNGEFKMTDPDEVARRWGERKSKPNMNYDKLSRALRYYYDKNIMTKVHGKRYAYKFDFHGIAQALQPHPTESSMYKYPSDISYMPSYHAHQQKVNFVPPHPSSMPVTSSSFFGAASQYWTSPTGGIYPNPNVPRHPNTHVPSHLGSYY
Method in brief: (§1)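 Binding signal is defined as a hexamer's read frequency for one factor over its frequency for the tag-only sample. To obtain reads, GST-fused human transcription factors were expressed in yeast, captured on glutathione beads, barcoded with DNA and pooled with that sample. Pools met 200 nmole of a 16-mer random double-stranded DNA library in Tris/NaCl/DTT/glycerol buffer for 30 min at room temperature before washing, 0.1% formaldehyde crosslinking, proximity ligation (BsaI/T4 ligase, 1 h, 37 °C), PCR and Illumina NextSeq500 sequencing.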

ELK1 = target: T2, ELK1 (Homo sapiens, UniProt P19419 1-428); settings: protein: recombinant; tags: N-terminal GST; dsDNA, one strand shown
T2 sequence: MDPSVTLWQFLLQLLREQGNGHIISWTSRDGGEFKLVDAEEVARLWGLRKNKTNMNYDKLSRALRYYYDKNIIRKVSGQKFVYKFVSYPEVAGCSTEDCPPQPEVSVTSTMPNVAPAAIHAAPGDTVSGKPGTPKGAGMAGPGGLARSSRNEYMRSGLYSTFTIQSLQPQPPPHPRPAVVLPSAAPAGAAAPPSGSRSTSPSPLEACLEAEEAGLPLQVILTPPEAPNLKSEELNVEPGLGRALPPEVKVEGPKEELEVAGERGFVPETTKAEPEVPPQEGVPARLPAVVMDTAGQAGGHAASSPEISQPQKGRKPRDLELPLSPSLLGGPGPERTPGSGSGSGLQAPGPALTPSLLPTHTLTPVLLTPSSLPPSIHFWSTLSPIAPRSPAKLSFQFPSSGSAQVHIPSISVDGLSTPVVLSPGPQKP
Method in brief: as §1

GABPA = target: T3, GABPA (Homo sapiens, UniProt Q06546 1-454); settings: protein: recombinant; tags: N-terminal GST; dsDNA, one strand shown
T3 sequence: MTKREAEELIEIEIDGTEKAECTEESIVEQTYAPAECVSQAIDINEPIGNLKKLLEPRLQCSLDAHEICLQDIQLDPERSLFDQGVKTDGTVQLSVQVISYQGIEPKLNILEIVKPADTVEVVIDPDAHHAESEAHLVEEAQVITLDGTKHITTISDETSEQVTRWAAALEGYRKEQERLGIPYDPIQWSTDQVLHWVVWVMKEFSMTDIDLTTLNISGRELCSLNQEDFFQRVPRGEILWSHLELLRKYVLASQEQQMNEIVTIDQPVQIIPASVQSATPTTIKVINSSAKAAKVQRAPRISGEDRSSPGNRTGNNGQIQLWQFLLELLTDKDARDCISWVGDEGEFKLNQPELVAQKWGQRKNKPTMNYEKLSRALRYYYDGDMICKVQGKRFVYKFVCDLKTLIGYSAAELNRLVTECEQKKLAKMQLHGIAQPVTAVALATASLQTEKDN
Method in brief: as §1

ERG = target: T4, ERG (Homo sapiens, UniProt P11308 1-479); settings: protein: recombinant; tags: N-terminal GST; dsDNA, one strand shown
T4 sequence: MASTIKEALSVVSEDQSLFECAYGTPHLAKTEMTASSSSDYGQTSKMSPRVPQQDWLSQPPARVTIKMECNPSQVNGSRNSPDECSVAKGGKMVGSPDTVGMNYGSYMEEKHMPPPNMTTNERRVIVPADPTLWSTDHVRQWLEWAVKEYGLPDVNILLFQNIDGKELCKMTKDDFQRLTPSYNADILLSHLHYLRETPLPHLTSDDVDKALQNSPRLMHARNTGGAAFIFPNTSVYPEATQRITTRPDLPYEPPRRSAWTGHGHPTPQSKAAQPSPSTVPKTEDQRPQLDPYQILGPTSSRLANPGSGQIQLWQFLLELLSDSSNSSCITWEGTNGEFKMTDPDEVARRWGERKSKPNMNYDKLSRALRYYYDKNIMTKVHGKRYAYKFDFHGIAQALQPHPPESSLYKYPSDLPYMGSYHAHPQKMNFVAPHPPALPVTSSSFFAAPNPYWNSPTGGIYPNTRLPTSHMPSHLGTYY
Method in brief: as §1

ELF1 = ELF1 (Homo sapiens, UniProt P32519 1-619); settings: protein: recombinant; tags: N-terminal GST; dsDNA, one strand shown
Method in brief: as §1

EHF = target: T5, EHF (Homo sapiens, UniProt Q9NZC4 1-300); settings: protein: recombinant; tags: N-terminal GST; dsDNA, one strand shown
T5 sequence: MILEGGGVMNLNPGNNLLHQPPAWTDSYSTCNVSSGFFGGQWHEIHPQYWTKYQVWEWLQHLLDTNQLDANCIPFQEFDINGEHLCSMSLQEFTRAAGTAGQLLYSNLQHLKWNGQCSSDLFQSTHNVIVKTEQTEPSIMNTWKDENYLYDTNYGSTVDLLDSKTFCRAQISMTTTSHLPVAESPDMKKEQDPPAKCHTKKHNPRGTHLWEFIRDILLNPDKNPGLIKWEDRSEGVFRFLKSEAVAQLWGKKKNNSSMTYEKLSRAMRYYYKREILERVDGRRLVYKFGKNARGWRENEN
Method in brief: as §1

SPI1 = SPI1 (Homo sapiens, UniProt P17947 1-270); settings: protein: recombinant; tags: N-terminal GST; dsDNA, one strand shown
Method in brief: as §1

SPIB = SPIB (Homo sapiens, UniProt Q01892 1-262); settings: protein: recombinant; tags: N-terminal GST; dsDNA, one strand shown
Method in brief: as §1

ELK3 = target: T6, ELK3 (Homo sapiens, UniProt P41970 1-407); settings: protein: recombinant; tags: N-terminal GST; dsDNA, one strand shown
T6 sequence: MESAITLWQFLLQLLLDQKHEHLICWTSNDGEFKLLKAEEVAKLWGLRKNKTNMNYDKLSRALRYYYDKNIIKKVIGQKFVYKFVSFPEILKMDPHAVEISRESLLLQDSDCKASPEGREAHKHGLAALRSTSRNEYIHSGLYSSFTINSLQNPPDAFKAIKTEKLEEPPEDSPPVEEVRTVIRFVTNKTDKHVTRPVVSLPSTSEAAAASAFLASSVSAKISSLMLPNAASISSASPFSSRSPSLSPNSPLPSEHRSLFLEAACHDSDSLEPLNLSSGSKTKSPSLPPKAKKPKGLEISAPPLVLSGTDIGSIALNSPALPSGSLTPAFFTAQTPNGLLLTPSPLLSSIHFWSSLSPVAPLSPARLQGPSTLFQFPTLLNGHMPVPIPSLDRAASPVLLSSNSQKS
Method in brief: as §1

FEV = target: T7, FEV (Homo sapiens, UniProt Q99581 1-238); settings: protein: recombinant; tags: N-terminal GST; dsDNA, one strand shown
T7 sequence: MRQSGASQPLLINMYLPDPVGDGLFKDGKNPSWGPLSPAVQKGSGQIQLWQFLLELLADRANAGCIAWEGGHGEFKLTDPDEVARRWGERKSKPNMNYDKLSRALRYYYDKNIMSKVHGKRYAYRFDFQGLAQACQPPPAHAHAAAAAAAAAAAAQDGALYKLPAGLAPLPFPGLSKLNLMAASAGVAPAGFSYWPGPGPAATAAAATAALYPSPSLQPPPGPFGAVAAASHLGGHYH
Method in brief: as §1

ETV5 = ETV5 (Homo sapiens, UniProt P41161 1-510); settings: protein: recombinant; tags: N-terminal GST; dsDNA, one strand shown
Method in brief: as §1

HSF1 = HSF1 (Homo sapiens, UniProt Q00613 1-529); settings: protein: recombinant; tags: N-terminal GST; chain copies: 3; dsDNA, one strand shown
Method in brief: as §1

SPIC = target: T8, SPIC (Homo sapiens, UniProt Q8N5J4 1-248); settings: protein: recombinant; tags: N-terminal GST; dsDNA, one strand shown
T8 sequence: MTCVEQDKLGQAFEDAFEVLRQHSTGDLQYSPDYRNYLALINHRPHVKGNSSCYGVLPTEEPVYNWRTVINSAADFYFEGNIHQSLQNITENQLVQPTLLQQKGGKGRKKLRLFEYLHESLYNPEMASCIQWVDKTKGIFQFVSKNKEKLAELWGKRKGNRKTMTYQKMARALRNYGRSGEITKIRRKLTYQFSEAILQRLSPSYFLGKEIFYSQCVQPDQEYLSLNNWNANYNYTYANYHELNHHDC
Method in brief: as §1

ELF4 = ELF4 (Homo sapiens, UniProt Q99607 1-663); settings: protein: recombinant; tags: N-terminal GST; dsDNA, one strand shown
Method in brief: as §1

ELK4 = target: T9, ELK4 (Homo sapiens, UniProt P28324-2 1-405); settings: protein: recombinant; tags: N-terminal GST; dsDNA, one strand shown
T9 sequence: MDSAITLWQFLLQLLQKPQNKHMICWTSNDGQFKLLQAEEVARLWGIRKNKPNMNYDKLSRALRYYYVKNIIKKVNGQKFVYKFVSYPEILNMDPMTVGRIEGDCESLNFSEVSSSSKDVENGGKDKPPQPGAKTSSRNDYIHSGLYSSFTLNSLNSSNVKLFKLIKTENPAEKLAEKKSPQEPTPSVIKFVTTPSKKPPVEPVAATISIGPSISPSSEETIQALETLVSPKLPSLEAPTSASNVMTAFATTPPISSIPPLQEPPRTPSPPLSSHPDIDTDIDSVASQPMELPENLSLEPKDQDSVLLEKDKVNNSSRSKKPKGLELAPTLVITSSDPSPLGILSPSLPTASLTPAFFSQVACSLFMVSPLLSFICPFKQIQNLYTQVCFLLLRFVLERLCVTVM
Method in brief: as §1

ETV2 = target: T10, ETV2 (Homo sapiens, UniProt O00321 1-342); settings: protein: recombinant; tags: N-terminal GST; dsDNA, one strand shown
T10 sequence: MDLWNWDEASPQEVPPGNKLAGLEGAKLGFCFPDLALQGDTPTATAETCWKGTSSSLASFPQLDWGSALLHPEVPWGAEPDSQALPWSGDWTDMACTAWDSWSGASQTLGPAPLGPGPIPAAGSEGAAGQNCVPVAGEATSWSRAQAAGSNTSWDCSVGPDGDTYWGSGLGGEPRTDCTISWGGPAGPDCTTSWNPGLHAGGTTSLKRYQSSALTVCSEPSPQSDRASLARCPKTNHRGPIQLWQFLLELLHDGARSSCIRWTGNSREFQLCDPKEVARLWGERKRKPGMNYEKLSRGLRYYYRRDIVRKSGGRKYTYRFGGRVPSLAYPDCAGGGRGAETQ
Method in brief: as §1

ELF3 = target: T11, ELF3 (Homo sapiens, UniProt P78545 1-371); settings: protein: recombinant; tags: N-terminal GST; dsDNA, one strand shown
T11 sequence: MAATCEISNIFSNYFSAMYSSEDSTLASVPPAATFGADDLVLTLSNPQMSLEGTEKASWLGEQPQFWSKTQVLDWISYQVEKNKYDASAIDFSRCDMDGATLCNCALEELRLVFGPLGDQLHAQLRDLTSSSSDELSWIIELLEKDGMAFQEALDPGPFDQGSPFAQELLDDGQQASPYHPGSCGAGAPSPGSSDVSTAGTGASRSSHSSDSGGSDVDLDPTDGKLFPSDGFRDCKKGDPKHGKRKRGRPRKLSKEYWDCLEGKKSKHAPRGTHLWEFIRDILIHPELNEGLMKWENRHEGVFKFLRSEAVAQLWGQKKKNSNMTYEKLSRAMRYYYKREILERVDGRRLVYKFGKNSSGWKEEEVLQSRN
Method in brief: as §1

CRX = CRX (Homo sapiens, UniProt O43186 1-299); settings: protein: recombinant; tags: N-terminal GST; dsDNA, one strand shown
Method in brief: as §1

ETV1 = ETV1 (Homo sapiens, UniProt P50549 1-477); settings: protein: recombinant; tags: N-terminal GST; dsDNA, one strand shown
Method in brief: as §1

Chain of ELF4 (Q99607 whole entry): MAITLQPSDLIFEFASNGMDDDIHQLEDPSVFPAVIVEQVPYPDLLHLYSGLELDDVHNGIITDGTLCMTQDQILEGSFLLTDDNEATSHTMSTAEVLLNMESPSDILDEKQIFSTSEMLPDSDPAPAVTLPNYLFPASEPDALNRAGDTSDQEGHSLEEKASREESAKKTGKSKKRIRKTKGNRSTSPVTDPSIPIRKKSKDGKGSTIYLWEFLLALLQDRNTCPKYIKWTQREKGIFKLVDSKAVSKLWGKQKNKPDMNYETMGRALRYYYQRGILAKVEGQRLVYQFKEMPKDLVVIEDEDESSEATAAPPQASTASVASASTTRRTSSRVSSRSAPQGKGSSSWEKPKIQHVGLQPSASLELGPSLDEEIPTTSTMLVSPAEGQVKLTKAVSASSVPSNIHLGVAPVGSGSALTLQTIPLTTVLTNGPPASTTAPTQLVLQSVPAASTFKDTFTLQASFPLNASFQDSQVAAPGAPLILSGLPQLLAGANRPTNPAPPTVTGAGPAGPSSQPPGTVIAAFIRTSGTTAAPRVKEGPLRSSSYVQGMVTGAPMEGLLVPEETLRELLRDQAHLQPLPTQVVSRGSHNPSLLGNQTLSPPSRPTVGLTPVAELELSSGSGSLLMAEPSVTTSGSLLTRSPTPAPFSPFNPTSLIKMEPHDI
Chain of CRX (O43186 whole entry): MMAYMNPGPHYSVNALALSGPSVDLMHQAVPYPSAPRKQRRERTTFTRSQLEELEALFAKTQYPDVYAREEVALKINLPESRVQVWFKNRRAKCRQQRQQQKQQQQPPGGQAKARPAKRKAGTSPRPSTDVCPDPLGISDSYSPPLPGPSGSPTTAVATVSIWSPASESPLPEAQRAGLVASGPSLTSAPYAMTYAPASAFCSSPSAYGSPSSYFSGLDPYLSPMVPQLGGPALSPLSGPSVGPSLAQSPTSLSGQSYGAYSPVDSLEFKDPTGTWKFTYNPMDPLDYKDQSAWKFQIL
Chain of HSF1 (Q00613 whole entry): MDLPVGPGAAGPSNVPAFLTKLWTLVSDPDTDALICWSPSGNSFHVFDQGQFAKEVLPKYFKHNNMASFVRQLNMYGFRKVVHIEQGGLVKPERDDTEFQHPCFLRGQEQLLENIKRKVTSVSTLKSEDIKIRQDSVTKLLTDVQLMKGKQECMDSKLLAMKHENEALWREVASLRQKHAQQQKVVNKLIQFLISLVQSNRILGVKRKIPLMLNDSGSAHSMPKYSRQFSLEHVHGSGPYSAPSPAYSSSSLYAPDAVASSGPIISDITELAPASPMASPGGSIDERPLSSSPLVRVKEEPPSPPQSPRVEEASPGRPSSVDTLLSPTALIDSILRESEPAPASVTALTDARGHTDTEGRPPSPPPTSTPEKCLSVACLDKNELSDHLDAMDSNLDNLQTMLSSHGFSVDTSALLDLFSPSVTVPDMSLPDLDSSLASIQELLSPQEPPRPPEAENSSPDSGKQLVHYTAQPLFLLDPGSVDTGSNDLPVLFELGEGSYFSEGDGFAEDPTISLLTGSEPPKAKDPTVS
Chain of ELF1 (P32519 whole entry): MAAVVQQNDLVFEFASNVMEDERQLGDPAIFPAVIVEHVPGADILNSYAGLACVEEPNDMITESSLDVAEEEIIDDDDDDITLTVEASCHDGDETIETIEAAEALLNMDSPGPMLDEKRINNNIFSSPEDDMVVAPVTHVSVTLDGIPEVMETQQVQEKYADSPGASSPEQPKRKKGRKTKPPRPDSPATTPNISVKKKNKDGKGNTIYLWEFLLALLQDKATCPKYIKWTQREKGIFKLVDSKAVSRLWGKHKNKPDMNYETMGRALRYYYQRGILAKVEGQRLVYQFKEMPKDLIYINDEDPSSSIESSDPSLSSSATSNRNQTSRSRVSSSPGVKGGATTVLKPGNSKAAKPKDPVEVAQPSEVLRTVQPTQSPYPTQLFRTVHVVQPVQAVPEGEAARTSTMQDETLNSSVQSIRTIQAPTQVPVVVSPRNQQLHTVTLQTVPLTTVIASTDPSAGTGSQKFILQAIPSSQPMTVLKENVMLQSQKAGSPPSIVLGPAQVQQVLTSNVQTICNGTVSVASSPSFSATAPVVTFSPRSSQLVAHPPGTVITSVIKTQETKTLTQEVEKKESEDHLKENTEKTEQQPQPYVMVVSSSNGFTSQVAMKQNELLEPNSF
Chain of ETV1 (P50549 whole entry): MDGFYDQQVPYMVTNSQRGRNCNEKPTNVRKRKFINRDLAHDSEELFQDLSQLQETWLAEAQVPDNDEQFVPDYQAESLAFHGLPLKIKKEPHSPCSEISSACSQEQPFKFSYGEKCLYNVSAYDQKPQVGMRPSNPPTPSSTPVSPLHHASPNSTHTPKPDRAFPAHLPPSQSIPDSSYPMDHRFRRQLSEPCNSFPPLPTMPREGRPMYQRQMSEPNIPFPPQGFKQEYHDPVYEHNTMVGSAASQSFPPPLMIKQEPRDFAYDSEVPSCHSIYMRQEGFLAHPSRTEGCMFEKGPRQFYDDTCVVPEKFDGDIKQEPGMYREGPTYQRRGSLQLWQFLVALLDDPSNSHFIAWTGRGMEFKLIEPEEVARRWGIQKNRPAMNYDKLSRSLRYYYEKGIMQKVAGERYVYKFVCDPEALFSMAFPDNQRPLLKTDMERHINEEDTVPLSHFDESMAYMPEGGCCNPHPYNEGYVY
Chain of ETV5 (P41161 whole entry): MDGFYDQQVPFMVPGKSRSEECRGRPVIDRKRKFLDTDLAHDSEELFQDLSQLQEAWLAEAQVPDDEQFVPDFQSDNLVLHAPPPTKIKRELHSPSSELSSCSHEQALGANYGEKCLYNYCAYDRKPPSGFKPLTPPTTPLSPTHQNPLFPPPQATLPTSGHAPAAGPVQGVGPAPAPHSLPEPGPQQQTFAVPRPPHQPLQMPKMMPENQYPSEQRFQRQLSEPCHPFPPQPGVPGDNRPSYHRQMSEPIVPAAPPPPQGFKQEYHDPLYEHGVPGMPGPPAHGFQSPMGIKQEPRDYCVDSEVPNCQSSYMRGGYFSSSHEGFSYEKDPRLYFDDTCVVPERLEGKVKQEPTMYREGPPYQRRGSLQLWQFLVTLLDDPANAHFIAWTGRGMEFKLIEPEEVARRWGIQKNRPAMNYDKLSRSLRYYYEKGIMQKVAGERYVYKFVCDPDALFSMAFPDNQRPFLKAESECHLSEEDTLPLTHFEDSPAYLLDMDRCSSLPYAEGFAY
Chain of SPIB (Q01892 whole entry): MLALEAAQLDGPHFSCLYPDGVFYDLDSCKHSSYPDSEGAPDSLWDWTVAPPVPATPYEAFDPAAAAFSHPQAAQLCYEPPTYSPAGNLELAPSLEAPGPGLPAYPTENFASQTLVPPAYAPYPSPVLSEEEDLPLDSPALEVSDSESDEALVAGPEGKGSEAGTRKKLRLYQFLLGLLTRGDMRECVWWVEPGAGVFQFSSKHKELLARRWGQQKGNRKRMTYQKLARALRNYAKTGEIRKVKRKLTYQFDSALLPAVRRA

## ATTTCT
FLI1
  binding signal: 1.45 fold enrichment (6-mer frequency, TF over GST control)
ELK1
  binding signal: 1.51 fold enrichment (6-mer frequency, TF over GST control)
GABPA
  binding signal: 1.51 fold enrichment (6-mer frequency, TF over GST control)
ERG
  binding signal: 1.5 fold enrichment (6-mer frequency, TF over GST control)
ELF1
  binding signal: 1.48 fold enrichment (6-mer frequency, TF over GST control)
EHF
  binding signal: 1.3 fold enrichment (6-mer frequency, TF over GST control)
SPI1
  binding signal: 1.47 fold enrichment (6-mer frequency, TF over GST control)
SPIB
  binding signal: 1.43 fold enrichment (6-mer frequency, TF over GST control)
ELK3
  binding signal: 1.32 fold enrichment (6-mer frequency, TF over GST control)
FEV
  binding signal: 1.43 fold enrichment (6-mer frequency, TF over GST control)
ETV5
  binding signal: 1.39 fold enrichment (6-mer frequency, TF over GST control)
HSF1
  binding signal: 2.3 fold enrichment (6-mer frequency, TF over GST control)
SPIC
  binding signal: 1.49 fold enrichment (6-mer frequency, TF over GST control)
ELF4
  binding signal: 1.4 fold enrichment (6-mer frequency, TF over GST control)
ELK4
  binding signal: 1.66 fold enrichment (6-mer frequency, TF over GST control)
ETV2
  binding signal: 1.4 fold enrichment (6-mer frequency, TF over GST control)
ELF3
  binding signal: 1.76 fold enrichment (6-mer frequency, TF over GST control)
CRX
  binding signal: 1.68 fold enrichment (6-mer frequency, TF over GST control)
ETV1
  binding signal: 1.51 fold enrichment (6-mer frequency, TF over GST control)
